# From PubChem
# GALK inh – blocks human galactokinase activity; P51570; actives 0.007% (n = 270,000); Potency, µM (titrated, usually from 57.5 µM), for inactives: at the highest dose activity change, negative = inhibition, hits mostly inhibitors; Purified GALK, Kinase-Glo residual ATP luminescence; AID 1868; further: potency means the concentration at half of the fitted maximal effect; on the % scale 0 is the no-effect control and ±100 the full control effect
#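 The enzyme phosphorylates galactose (100 uM) using ATP (35 uM); inhibition is detected as higher residual ATP, quantified by bioluminescence after 1 h reaction at room temperature, pH 8.0.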
# TrxR1 inh-1 – rat TrxR1 inhibition. O89049. Potency, µM (titrated, usually from 114 µM), without a hit: at the top dose activity change, negative = inhibition, usual class: inhibitors. actives 1% (n = 390,000). recombinant rTrxR1, NADPH fluorescence consumption, selenite substrate; further: potency means the concentration at half of the fitted maximal effect; on the % scale 0 is the no-effect control and ±100 the full control effect; nearly all actives have a fitted effect of over 65% in size
#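 Rat TrxR1 (90 nM in the dispensed reagent) was pre-reduced with 400 uM NADPH for 5 min at room temperature, then incubated with compound for 15 min. After 400 uM selenite was added, NADPH fluorescence (Ex 340/Em 450 nm) was followed for 8 min.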
# USP1-UAF1 inh – USP1/UAF1 (human) deubiquitinase inhibition; O94782; actives 0.23% (n = 390,000); Potency, µM (highest dose often 57.1 µM), inactives show top-dose activity change, negative = inhibition, hits mostly inhibitors; AID 743255; recombinant USP1/UAF1, Ub-Rhodamine cleavage fluorescence; further: potency means the concentration at half of the fitted maximal effect; on the % scale 0 is the no-effect control and ±100 the full control effect; nearly all actives have a fitted effect of over 60% in size
#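 High-throughput fluorogenic screen: 1nM USP1/UAF1 complex, Ub-Rho substrate 150nM final, 50mM HEPES pH 7.8 with 0.5mM EDTA, 0.1 mg/ml BSA, 1mM TCEP and 0.01% Tween-20.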
# FBPA coupling cs – inhibits coupling enzyme system, counter-screen for aldolase hits. coupling enzyme system counterscreen, AmpLite Red fluorescence. activity change, negative = inhibition, % at 58.2 µM, hits read low. actives 0.67% (n = 290,000). AID 2472; in the data active means activity change below about -30%; further: on the % scale 0 is the no-effect control and ±100 the full control effect
#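 Coupling enzymes only (glyceraldehyde-3-phosphate) + compound, at 57.5 uM final, 10 min RT; add substrate/coupling/AmpLite Red mix, 20 min RT; fluorescence ex 525/em 598 nm. Actives flag coupling-system interference.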
# TrxR1 substrate – rat thioredoxin reductase 1 substrate activity; O89049; purified TrxR1 substrate turnover, NADPH consumption readout; Potency, µM (top dose mostly 114 µM), inactives show at the top dose activity change, negative = substrate turnover; actives 0.01% (n = 390,000); AID 588456; further: potency means the concentration at half of the fitted maximal effect; on the % scale 0 is the no-effect control and ±100 the full control effect; nearly all actives have a fitted effect of over 50% in size
#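 Rat TrxR1, dispensed at 90 nM, was prereduced with 400 uM NADPH (final) for 5 min at ~22 deg C, then incubated with compound 15 min before 400 uM selenite. A first-read NADPH fluorescence drop versus no-compound background flagged substrates.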
# TRb-SRC2 inh – confirmation of human TRb-SRC2 interaction inhibitors | actives 50% (n = 30) | Potency, µM | shares compounds with TrxR1 inh-1 | AlphaScreen TRb LBD-SRC2 peptide binding, luminescence | AID 2444; calls by dose curve
# HepG2 viability – counter-screen for TRb-SRC2 inhibitors: HepG2 cytotoxicity; AID 2447; shares compounds with TrxR1 inh-1; actives 50% (n = 40); HepG2 viability, ATP luminescence (CellTiter-Glo), 72 h; Potency, µM; calls by dose curve
# AR-SRC2 inh – AR-SRC2 (human) interaction inhibition, selectivity; shares compounds with TrxR1 inh-1; calls only; 25 tested, under 10 active; AR-LBD Tx-SRC2-3 fluorescence polarization, 3 h; call rule not given here
# PPARg DRIP2 FP – PPARg-DRIP2 (human) interaction inhibition, selectivity | AID 2449 | shares compounds with TrxR1 inh-1 | Potency, µM | 25 tested, under 10 active | PPARg LBD / Texas Red DRIP-2 peptide, fluorescence polarization, 3 h; calls by dose curve
# VDR SRC2 FP – VDR-SRC2 (human) interaction inhibition, selectivity; VDR LBD/SRC2-3 peptide, fluorescence polarization, 3 h; AID 2455; 25 tested, under 10 active; shares compounds with TrxR1 inh-1; Potency, µM; calls by dose curve
# GR inh – glutathione reductase inhibition, TrxR1 selectivity check; 55 tested, under 10 active; activity change, negative = inhibition, % at 57.1 µM; purified GR, DTNB reduction absorbance 405 nm kinetic; shares compounds with TrxR1 inh-1
# TrxR1 inh-2 – validation of rat thioredoxin reductase 1 inhibitors; shares compounds with TrxR1 inh-1; recombinant TrxR1, NADPH fluorescence consumption, selenite substrate; Potency, µM, actives largely listed as inhibitors; actives 50% (n = 55); AID 652023
# TrxR1 insulin MOA – inhibits TrxR1-driven insulin reduction | TrxR1 Trx-coupled insulin reduction, NADPH absorbance 340 nm | actives 20% (n = 55) | shares compounds with TrxR1 inh-1 | Potency, µM;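 active means compounds with a measured potency under 100 micromolar; inconclusive means filed, but no rule given; inactive means potency at or above that, or unmeasurable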
# TrxR1 inh-3 – rat thioredoxin reductase 1 inhibition, DTNB assay; Potency, µM; purified TrxR1, DTNB reduction, A412; actives 90% (n = 55); shares compounds with TrxR1 inh-1;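 active means a half-inhibiting concentration could be measured and was below 100 µM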
# Numbers without * were called inactive; i = inactive; ? = inconclusive; / = not tested or not shown; [ ] = another dose, or the depositor's remark. A selection: hits, their analogues and other compounds. The true share with any hit is near 1.5%. Unless noted, the call rests on the fitted dose curve; in most records, active means well fitted curve in the direction sought with a large enough effect; inconclusive means small, poorly fitted or top-dose-only effect, or another doubt; inactive means no such curve, though single readings can be large; an effect the other way counts as inactive or inconclusive.
SMILES,GALK inh,TrxR1 inh-1,USP1-UAF1 inh,FBPA coupling cs,TrxR1 substrate,others
COc1ccccc1C(O)c1nccn1Cc1ccccc1 (stereo not given),/,3.7%,/,/,-4.9%,
COc1ccc(-c2nc3cccc(C)n3c2Nc2ccc(C)cc2)cc1,/,51.5%,/,/,99.0%,
O=C(COC(=O)c1cccc([N+](=O)[O-])c1Cl)NC1C2CC3CC(C2)CC1C3 (stereo not given),/,/,/,/,/,TRb-SRC2 inh=44.4µM*;HepG2 viability=i;AR-SRC2 inh=i;PPARg DRIP2 FP=i;VDR SRC2 FP=i
COc1cccc(-c2nnc3n2N=C(c2c(OC)cccc2OC)CS3)c1,/,/,/,6.5,/,
CC(OC(=O)c1ccc(S(C)(=O)=O)c([N+](=O)[O-])c1)C(=O)NC1C2CC3CC(C2)CC1C3 (stereo not given),/,/,/,/,/,HepG2 viability=8.2µM*
Fc1ccc(/C=C/c2ccc3ccccc3n2)cc1,/,?,/,/,-15.0%,
C=CCc1cccc(C=Nc2ccc(Br)cc2)c1O,-0.2%,12.5%,-17.5%,2.8,-1.6%,
Cc1ccc(C2C(C(=O)c3cc4ccccc4o3)=C(O)C(=O)N2CCN2CCOCC2)cc1 (stereo not given),-6.6%,44.7µM*,-12.5%,/,-6.4%,GR inh=?;TrxR1 inh-2=?;TrxR1 insulin MOA=i;TrxR1 inh-3=0.333µM*
O=C(NC(=S)Nc1ccc(N2CCOCC2)cc1)c1cccc(Cl)c1,1.4%,10µM*,1.7%,0.4,-10.7%,GR inh=-4.0;TrxR1 inh-2=5.32*;TrxR1 insulin MOA=i;TrxR1 inh-3=2.56µM*
COC(=O)C1=C(C)N(CCc2c[nH]c3ccccc23)C(=O)/C1=C\N(C)C,-4.0%,10µM*,-2.0%,-3.2,-8.9%,GR inh=-1.5;TrxR1 inh-2=9.47*;TrxR1 insulin MOA=36µM*;TrxR1 inh-3=0.122µM*
CCOc1ccc(CCNC(=O)COC(=O)/C=C/c2ccco2)cc1OCC,-3.8%,?,-24.0%,/,-6.7%,
CN(C1=C(N2CCCCC2)C(=O)c2ccccc2C1=O)c1ccccc1,-0.6%,?,?,-27.5,2.4%,
O=C(c1ccc2c(=O)n(-c3ccccc3)c(=O)[nH]c2c1)N1CCN(Cc2cccs2)CC1,/,14.1%,/,/,1.0%,
CN1/C(=C\C(=O)COC(=O)c2ccco2)C(C)(C)c2ccccc21,-0.5%,18.3%,-24.7%,-0.5,4.6%,
Cc1cc2ccccc2c[n+]1CC(=O)c1ccc(F)cc1,/,5.4%,/,/,12.2%,
